This is a sample that favours compounds with a hit; in the whole collection about 0.4% have one here.
UDG counterscr – counter-screen for AID inhibitors: uracil-DNA glycosylase inhibition; FRET deamination/UDG coupled assay, UDG read, 4 h; Potency, µM (highest dose often 115 µM), usual class: inhibitors; hit rate 0.14% among 91,000; further: nearly all actives have a fitted effect of over 65% in size
AID inhibitor – activation induced cytidine deaminase inhibition; AID 1347428; Q9GZX7; hit rate 0.32% among 91,000; AID deamination FRET fluorescence, UDG-coupled, 4 h; Potency, µM (top dose mostly 115 µM), hits mostly inhibitors; further: nearly all actives have a fitted effect of over 25% in size
Target sequence (Q9GZX7 whole entry, looked up): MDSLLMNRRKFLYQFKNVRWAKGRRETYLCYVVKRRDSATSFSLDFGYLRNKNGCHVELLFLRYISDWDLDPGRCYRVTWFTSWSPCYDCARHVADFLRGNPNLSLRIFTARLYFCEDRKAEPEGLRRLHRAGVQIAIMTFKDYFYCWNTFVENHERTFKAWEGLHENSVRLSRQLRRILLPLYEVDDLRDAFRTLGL
A number is an active result; i = inactive; ? = inconclusive; ! = not confirmed by another sample. The call rests on the fitted dose curve; in most records, active means well fitted curve in the direction sought with a large enough effect; inconclusive means small, poorly fitted or top-dose-only effect, or another doubt; inactive means no such curve, though single readings can be large; an effect the other way counts as inactive or inconclusive.

SMILES	UDG counterscr	AID inhibitor
CN(C)c1ccc(C(=O)NCc2ccc3c(c2)CCN3C(=O)c2ccccc2)cc1	79µM	i
Cc1ccc(C)c(-c2ccc(=O)n(Cc3ccc(F)cc3Cl)n2)c1	?	32µM
CCOC(=O)c1cccc(Nc2nc(C(=O)OCC)nc3ccccc23)c1	i	i
COC(=O)c1ccc(C[N+]2(C)CCCCC2)cc1	i	i
Cc1nn(CC(=O)Nc2ccc3c(c2)nc(CCN2CCOCC2)n3C)c(=O)c2ccccc12	i	i
COCCNC(=O)c1cc(-c2ccc(OC)cc2)nc2ccccc12	i	i
C=C(C)[C@@H]1CCC2(COC(C)=O)CC[C@]3(C)C(CCC4[C@@]5(C)CCC(=O)C(C)(C)C5CC[C@]43C)C12 (stereo partly specified)	i	i
Nc1ccccc1C(=O)NCCc1ccccc1	i	i
Oc1ccc(NCc2ccc(OCc3ccccc3Cl)cc2)cc1	79µM	35µM
CSc1ccc(C2CC(C)=NN2c2nc(-c3ccccc3)cs2)cc1 (stereo unspecified)	i	i
COC(=O)C1=C(C)NC(=O)NC1c1cn(-c2ccccc2)nc1-c1ccc(OC)c(Cl)c1 (stereo unspecified)	i	i
CC1=C(C(=O)c2ccc(Cl)cc2)C(c2ccccc2)NC(=O)N1 (stereo unspecified)	i	i
Cc1ccc(OC(C)C(=O)Nc2ccc3nsnc3c2)cc1C (stereo unspecified)	i	i
N#Cc1c(O)ccc(O)c1C#N	i	i
Cc1oc(-c2ccccc2Cl)nc1CS(=O)(=O)CC(=O)NC(C)CCc1ccccc1 (stereo unspecified)	i	20µM
CCC(C)c1ccc(OCC(=O)Nc2cccc(-c3nc4ncccc4o3)c2)cc1 (stereo unspecified)	i	31.6µM
N#Cc1ccc(NCc2ccccc2Cl)cc1	i	i
C/C(=N/Nc1c(F)c(F)nc(F)c1F)c1ccc(C)c([N+](=O)[O-])c1	i	i
Brc1c(Br)c(Br)c2n[nH]nc2c1Br	i	40µM
COc1ccc(Nc2nc3ccccc3nc2NS(=O)(=O)c2ccc(NC(C)=O)cc2)cc1OC	i	i
C#Cc1cccc(NC(=O)CCC(=O)c2ccc3c(c2)CCC3)c1	i	i
CCc1cccc(NC(c2nnc(-c3ccccc3)o2)c2ccc(F)cc2Cl)c1 (stereo unspecified)	79µM	?
C=C(Cl)COC(=O)c1ccc2c(c1)NC(=O)C(C)S2 (stereo unspecified)	i	i
CC1(C)CC(NC(=O)CCn2ccc3ccccc32)CC(C)(C)N1	i	i
N#CCNC(=O)c1ccc2c(c1)OCCCO2	i	i
SMILES	UDG counterscr	AID inhibitor
CCCCc1nc(CN2CCN(c3cccc(F)c3C#N)CC2)no1	89.1µM	?
COc1ccccc1Nc1nn2c(=O)c3ccc(C(=O)NCCCOC(C)C)cc3nc2s1	i	i
COc1ccc(-n2c(SCc3nc(-c4ccc(C)cc4)no3)nnc2-c2ccccc2)cc1	i	i
CCOc1ccc(-n2c(C)nc3cc(C(=O)NCc4ccc(C)cc4)ccc32)cc1	i	32µM
CCOC(=O)c1ccc(NC(=O)CC2Nc3cccc4cccc(c34)NC2=O)cc1 (stereo unspecified)	i	?
CCCCCCCCCCS(=O)(=O)N/N=C/c1c[nH]c2ccccc12	i	i
COc1ccc(-c2noc(CSc3nnc(C)n3-c3ccc(C)cc3)n2)cc1OC	?	i
O=C(NCc1cccs1)c1ccc(CSc2nc3ccncc3n2Cc2ccccc2F)cc1	i	79µM
NCC(O)c1ccc(O)c(O)c1 (stereo unspecified)	i	i
COc1ccc(CCNC(=O)Cn2c(=O)c3cccn3c3ccc(F)cc32)cc1OC	i	79µM
Cc1cccc(N(C)S(=O)(=O)c2cc(-c3cnc(C4CC4)o3)ccc2C)c1	79µM	?
CCN(CC)c1ccc(C(=O)NCc2ccc3c(c2)CCN3C(=O)c2ccccc2)cc1	i	i
O=C(NCc1cccs1)c1ccc2c(=O)n3nc(Nc4ccccc4)sc3nc2c1	i	i
CC(C)(C)c1ccc(C(=O)NCC(c2cccs2)S(=O)(=O)c2ccc(F)cc2)cc1 (stereo unspecified)	79µM	i
c1ccc(CNCc2ccc(OCc3ccccc3)cc2)cc1	i	i
C/C(=N/Nc1ccccc1)c1ccc(Cl)s1	i	i
CCCOC(=O)c1cccc(Nc2nc(C(=O)OCC)nc3ccccc23)c1	89µM	i
O=C(NCc1ccccc1S(=O)(=O)N1CCOCC1)c1ccc(OC(F)F)cc1	i	i
COc1ccc(Nc2nc(NCCO)c3nccnc3n2)cc1	i	i
Cc1ccc2c(c1)-c1c(cnn1CC(=O)N1CCN(c3cc(C)ccc3C)CC1)CO2	i	40µM
Cc1ccc(-c2noc(CSc3nnc(C)n3-c3ccc(F)cc3)n2)cc1	?	i
CC1Cc2ccccc2N1S(=O)(=O)c1nnc(NC(=O)c2ccccc2)s1 (stereo unspecified)	i	i
O/N=C\c1ccc(OCc2ccccc2Cl)cc1	i	i
CC1=C(C(=O)c2ccccc2)C(c2ccc(Br)cc2)NC(=O)N1 (stereo unspecified)	i	i
CCOc1ccc(-c2nn(-c3ccccc3)cc2C2NC(=O)NC(C)=C2C(=O)OC(C)C)cc1C (stereo unspecified)	?	45µM!
SMILES	UDG counterscr	AID inhibitor
O=C(C1CC1)N(Cc1ccc2c(c1)CN(S(=O)(=O)c1cc(F)ccc1F)CCO2)c1ccccc1	89µM	i
Cc1ccc(S(=O)(=O)N2c3cccc4cccc(c34)S2(=O)=O)cc1	i	i
CCn1cc(C(=O)N2CCN(c3cc(Cl)ccc3C)CC2)c2cc(OC)c(OC)cc2c1=O	i	i
Cc1ccc(NC(=O)/C(C#N)=C\c2ccc(Cl)cc2Cl)cc1C	i	i
Cc1ccc(-c2noc(CN(C(=O)COc3cc(C)cc(C)c3C)C(C)C)n2)cc1	i	79µM
COc1ccc(Cc2nc(C)c(-c3ccccc3)s2)cc1OC	i	i
FC(F)(F)c1ccccc1N/N=C1/CCCc2ccccc21	i	i
O=C(Nc1nonc1-c1ccc2c(c1)CCCC2)c1cc(=O)c2ccc(Br)cc2o1	i	20µM
CC(=O)O[C@H]1C[C@@H]2CC[C@@H]3[C@H](CC[C@@]4(C)[C@H]3C[C@H]([N+]3(C)CCCCC3)[C@@H]4OC(C)=O)[C@@]2(C)C[C@@H]1[N+]1(C)CCCCC1	i	22µM
CC(NC(=O)c1cc(-c2ccco2)nc2ccccc12)c1ccccc1 (stereo unspecified)	i	i
CNC(=O)c1ccc(NC(=O)C2CCN(S(=O)(=O)c3ccc(C)cc3C)CC2)cc1	i	i
CCOCCCn1c(=N)c(C(=O)NC(C)c2ccccc2)cc2c(=O)n3cccc(C)c3nc21 (stereo unspecified)	i	22µM
CCN(CC)S(=O)(=O)c1ccc(C)c(NC(=S)N(c2ccccc2)C(C)C)c1	i	i
CCN(C(=S)Nc1cc(S(=O)(=O)N(C)C)ccc1C)c1cccc2ccccc12	?	79µM
COc1ccc(-c2nc3c(c(SCC(=O)Nc4cccc(O)c4)n2)Cc2c(CO)cnc(C)c2O3)cc1	i	45µM
CCc1ccc(-c2csc(-c3nc(-c4ccc(C)cc4C)cs3)n2)cc1	i	i
Cc1ccc(C)c(NC(=O)c2cc3c(s2)CCC3)c1	i	i
COc1ccc(OC)c(C2C(C(=O)Nc3ccc(C)cc3C)=C(C)Nc3c(C(=O)Nc4ccc(F)cc4)cnn32)c1 (stereo unspecified)	i	?
CCOC(=O)c1c(C)oc2nc(C)nc(N3CCN(c4cccc(C(F)(F)F)c4)CC3)c12	i	14µM
O=C(CSc1cccc2cccnc12)NNC(=O)C(c1ccccc1)c1ccccc1	i	i
O=C1CC(c2nc3ccccc3n2CCCCOc2ccccc2)CN1c1ccccc1Cl (stereo unspecified)	89µM	?
